Reference: PubChem BioAssay AID1159580 (chemical genetic matrix, 2015)
Hit rate of the full screen: of about 5,500 compounds, about 2,000 (36%) were called active. About 18% were inconclusive and are not listed. Cut-off read from the data, not from the text of the source: active = normalized growth mostly below about 0.91 (no sharp cut-off); inconclusive = no clear call, values can overlap the other calls; inactive = mostly above about 0.92. This is one part of the list.

Assay: chemical genetic growth profiling, strain panel (AID 1159580);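 note: tested at 20 µM; growth read once vehicle control cultures reached saturation at 30 °C; 1 = growth at the plate median or of vehicle wells; lower values mean less growth of the strain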
Details: growth OD

Measured: normalized growth

COC(=O)COc1cc(Cl)c(Cl)cc1Cl
active: S. cerevisiae deletion strains, locus YLR039C, strain RIC1, stronger effect = lower value 0.613 | S. cerevisiae deletion strains, locus YNL183C, strain NPR1, stronger effect = lower value 0.809 | S. cerevisiae deletion strains, locus YNL307C, strain MCK1, stronger effect = lower value 0.855 | S. cerevisiae deletion strains, locus YPL256C, strain CLN2, stronger effect = lower value 0.786
inactive: S. cerevisiae deletion strains, locus YJR075W, strain HOC1, stronger effect = lower value 0.952 | S. cerevisiae deletion strains, locus YKL009W, strain mrt4, stronger effect = lower value 0.995 | S. cerevisiae deletion strains, locus YKL068W, stronger effect = lower value 0.955 | S. cerevisiae deletion strains, locus YKL085W, strain MDH1 (second series), stronger effect = lower value 0.949 | S. cerevisiae deletion strains, locus YKL085W, strain MDH1, stronger effect = lower value 0.949 | S. cerevisiae deletion strains, locus YKL160W, strain elf1, stronger effect = lower value 1 | S. cerevisiae deletion strains, locus YKL190W, strain CNB1, stronger effect = lower value 0.971 | S. cerevisiae deletion strains, locus YKR001C, strain vps1, stronger effect = lower value 0.916 | S. cerevisiae deletion strains, locus YKR026C, strain gcn3, stronger effect = lower value 0.992 | S. cerevisiae deletion strains, locus YKR091W, strain srl3, stronger effect = lower value 0.993 | S. cerevisiae deletion strains, locus YLL001W, strain dnm1, stronger effect = lower value 0.99 | S. cerevisiae deletion strains, locus YLL026W, stronger effect = lower value 0.993 | S. cerevisiae deletion strains, locus YLL041C, strain sdh2, stronger effect = lower value 1 | S. cerevisiae deletion strains, locus YLR027C, strain aat2, stronger effect = lower value 0.991 | S. cerevisiae deletion strains, locus YLR058C, strain SHM2, stronger effect = lower value 0.979 | S. cerevisiae deletion strains, locus YLR102C, strain apc9, stronger effect = lower value 0.957 | S. cerevisiae deletion strains, locus YLR113W, strain HOG1, stronger effect = lower value 0.879 | S. cerevisiae deletion strains, locus YLR221C, strain rsa3, stronger effect = lower value 0.987 | S. cerevisiae deletion strains, locus YLR258W, strain gsy2, stronger effect = lower value 0.994 | S. cerevisiae deletion strains, locus YLR262C, strain YPT6 (second series), stronger effect = lower value 0.863 | S. cerevisiae deletion strains, locus YLR262C, strain YPT6, stronger effect = lower value 0.662 | S. cerevisiae deletion strains, locus YLR268W, strain sec22, stronger effect = lower value 0.955 | S. cerevisiae deletion strains, locus YLR320W, strain mms22, stronger effect = lower value 1.01 | S. cerevisiae deletion strains, locus YLR330W, strain CHS5, stronger effect = lower value 0.975 | S. cerevisiae deletion strains, locus YLR342W, strain FKS1 (second series), stronger effect = lower value 1.04 | S. cerevisiae deletion strains, locus YLR342W, strain FKS1, stronger effect = lower value 0.997 | S. cerevisiae deletion strains, locus YLR357W, strain rsc2, stronger effect = lower value 0.895 | S. cerevisiae deletion strains, locus YLR370C, strain arc18, stronger effect = lower value 1 | S. cerevisiae deletion strains, locus YLR371W, strain rom2, stronger effect = lower value 0.986 | S. cerevisiae deletion strains, locus YLR384C, strain iki3, stronger effect = lower value 1.01 | S. cerevisiae deletion strains, locus YLR418C, strain cdc73, stronger effect = lower value 0.859 | S. cerevisiae deletion strains, locus YML016C, strain PPZ1, stronger effect = lower value 0.966 | S. cerevisiae deletion strains, locus YML032C, strain rad52, stronger effect = lower value 0.988 | S. cerevisiae deletion strains, locus YML120C, strain ndi1, stronger effect = lower value 0.995 | S. cerevisiae deletion strains, locus YML124C, strain tub3, stronger effect = lower value 0.96 | S. cerevisiae deletion strains, locus YMR058W, strain fet3, stronger effect = lower value 1 | S. cerevisiae deletion strains, locus YMR078C, strain ctf18, stronger effect = lower value 0.97 | S. cerevisiae deletion strains, locus YMR125W, strain sto1, stronger effect = lower value 1 | S. cerevisiae deletion strains, locus YMR129W, stronger effect = lower value 0.978 | S. cerevisiae deletion strains, locus YMR205C, strain PFK2, stronger effect = lower value 1.02 | S. cerevisiae deletion strains, locus YMR223W, strain ubp8, stronger effect = lower value 0.978 | S. cerevisiae deletion strains, locus YMR231W, strain pep5, stronger effect = lower value 0.989 | S. cerevisiae deletion strains, locus YMR263W, strain SAP30, stronger effect = lower value 0.985 | S. cerevisiae deletion strains, locus YMR307W, strain GAS1, stronger effect = lower value 1.06 | S. cerevisiae deletion strains, locus YNL067W, strain RPL9B, stronger effect = lower value 0.967 | S. cerevisiae deletion strains, locus YNL071W, strain lat1, stronger effect = lower value 0.996 | S. cerevisiae deletion strains, locus YNL128W, strain TEP1, stronger effect = lower value 0.978 | S. cerevisiae deletion strains, locus YNL153C, strain GIM3, stronger effect = lower value 0.989 | S. cerevisiae deletion strains, locus YNL209W, strain ssb2, stronger effect = lower value 1.01 | S. cerevisiae deletion strains, locus YNL233W, strain BNI4, stronger effect = lower value 0.982 | S. cerevisiae deletion strains, locus YNL248C, strain rpa49, stronger effect = lower value 1 | S. cerevisiae deletion strains, locus YNL250W, strain rad50, stronger effect = lower value 0.957 | S. cerevisiae deletion strains, locus YNL271C, strain bni1, stronger effect = lower value 0.956 | S. cerevisiae deletion strains, locus YNL298W, strain CLA4, stronger effect = lower value 0.994 | S. cerevisiae deletion strains, locus YNL322C, strain KRE1 (second series), stronger effect = lower value 0.996 | S. cerevisiae deletion strains, locus YNL322C, strain KRE1, stronger effect = lower value 0.977 | S. cerevisiae deletion strains, locus YNR049C, strain mso1, stronger effect = lower value 0.991 | S. cerevisiae deletion strains, locus YNR052C, strain pop2, stronger effect = lower value 0.993 | S. cerevisiae deletion strains, locus YOL006C, strain TOP1, stronger effect = lower value 0.895 | S. cerevisiae deletion strains, locus YOL012C, strain htz1 0.897 | S. cerevisiae deletion strains, locus YOL147C, strain pex11, stronger effect = lower value 0.964 | S. cerevisiae deletion strains, locus YOR001W, strain rrp6, stronger effect = lower value 1.01 | S. cerevisiae deletion strains, locus YOR061W, strain CKA2, stronger effect = lower value 0.974 | S. cerevisiae deletion strains, locus YOR069W, strain VPS5, stronger effect = lower value 0.979 | S. cerevisiae deletion strains, locus YOR070C, strain gyp1, stronger effect = lower value 0.985 | S. cerevisiae deletion strains, locus YOR080W, strain dia2, stronger effect = lower value 1 | S. cerevisiae deletion strains, locus YOR083W, strain WHI5, stronger effect = lower value 1 | S. cerevisiae deletion strains, locus YOR106W, strain vam3, stronger effect = lower value 1.02 | S. cerevisiae deletion strains, locus YOR136W, strain idh2, stronger effect = lower value 0.99 | S. cerevisiae deletion strains, locus YOR144C, strain elg1, stronger effect = lower value 0.975 | S. cerevisiae deletion strains, locus YOR184W, strain ser1, stronger effect = lower value 0.904 | S. cerevisiae deletion strains, locus YOR231W, strain MKK1, stronger effect = lower value 0.86 | S. cerevisiae deletion strains, locus YOR265W, strain rbl2, stronger effect = lower value 0.98 | S. cerevisiae deletion strains, locus YOR270C, strain vph1, stronger effect = lower value 1.1 | S. cerevisiae deletion strains, locus YOR290C, strain snf2, stronger effect = lower value 1.01 | S. cerevisiae deletion strains, locus YOR316C, strain cot1, stronger effect = lower value 0.964 | S. cerevisiae deletion strains, locus YPL051W, strain arl3, stronger effect = lower value 0.992 | S. cerevisiae deletion strains, locus YPL055C, strain LGE1, stronger effect = lower value 0.953 | S. cerevisiae deletion strains, locus YPL078C, strain atp4, stronger effect = lower value 1.02 | S. cerevisiae deletion strains, locus YPL106C, strain sse1, stronger effect = lower value 0.957 | S. cerevisiae deletion strains, locus YPL240C, strain hsp82, stronger effect = lower value 0.997 | S. cerevisiae deletion strains, locus YPL241C, strain CIN2, stronger effect = lower value 0.972 | S. cerevisiae deletion strains, locus YPR119W, strain clb2, stronger effect = lower value 0.955 | S. cerevisiae deletion strains, locus YPR141C, strain kar3, stronger effect = lower value 0.948 | S. cerevisiae deletion strains, locus YPR163C, strain tif3, stronger effect = lower value 0.992 | S. cerevisiae deletion strains, locus YPR167C, strain met16, stronger effect = lower value 0.976 | S. cerevisiae deletion strains, strain wtn01, stronger effect = lower value 0.962 | S. cerevisiae strains, strain wild type, stronger effect = lower value 0.969
